Measured values from PubChem BioAssay (NCI).
Compounds without any hit were thinned out: in the full panel of roughly 79,000, 15% have a hit. The source made the active and inactive calls. Cut-off read from the data, not from the text of the source: active = growth inhibition above about 70%; inactive = the rest.

How the values were obtained:
[1] = NCI Yeast Anticancer Drug Screen. Data for the rad52 strain (AID 147);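 note: 0% = growth of vehicle-treated control cultures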; conditions: S. cerevisiae rad52 mutant growth inhibition, stronger effect = higher value
Outline: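 Genetically altered yeast (DNA damage repair defect) treated with compound; inhibition calculated relative to vehicle.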

[2] = NCI Yeast Anticancer Drug Screen. Data for the wt1 strain (AID 149);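 note: 0% = growth of vehicle-treated wt1 cultures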; conditions: S. cerevisiae wt1 strain (SPY 50644) growth inhibition, stronger effect = higher value
Outline: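 Measured: growth of wt1 yeast under compound versus vehicle treatment, reported as inhibition.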

[3] = NCI Yeast Anticancer Drug Screen. Data for the rad50EPP+ strain (AID 151);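 note: 0% = growth of vehicle-treated control cultures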; conditions: S. cerevisiae rad50 mutant strain, stronger effect = higher value
Outline: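 Strain rad50EPP+; compound exposure; % growth inhibition vs vehicle.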

[4] = NCI Yeast Anticancer Drug Screen. Data for the mgt1 strain (AID 153); conditions: S. cerevisiae mgt1 mutant growth inhibition, stronger effect = higher value
Outline: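 Read-out: yeast growth inhibition vs vehicle control. Strain mgt1, drawn from a panel altered in DNA damage repair or cell cycle control.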

[5] = NCI Yeast Anticancer Drug Screen. Data for the rad50 strain (AID 155);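 note: 0% = growth of vehicle-only cultures of the same strain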; conditions: S. cerevisiae rad50 strain growth inhibition, stronger effect = higher value
Outline: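 Growth of the mutant yeast was measured after compound exposure and referenced to vehicle-treated cultures.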

[6] = NCI Yeast Anticancer Drug Screen. Data for the mec2-1 strain (AID 157); conditions: S. cerevisiae mec2-1 strain, stronger effect = higher value
Outline: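 Cells of the genetically defined mec2-1 yeast strain are incubated with test compound. Inhibition of growth is calculated against vehicle-treated controls.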

[7] = NCI Yeast Anticancer Drug Screen. Data for the rad14 strain (AID 159);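 note: 0% = growth of vehicle-treated control cultures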; conditions: S. cerevisiae rad14 strain growth inhibition, stronger effect = higher value
Outline: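 Here, inhibition of yeast growth was measured after compound exposure, using a strain with a genetic defect in DNA damage repair and vehicle-treated cultures as the reference.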

[8] = NCI Yeast Anticancer Drug Screen. Data for the sgs1 mgt1 strain (AID 161);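 note: 0% = growth of cultures given vehicle only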; conditions: S. cerevisiae sgs1 mgt1 strain, stronger effect = higher value
Outline: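 Genetically altered yeast, compound exposure, growth inhibition relative to vehicle.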

[9] = NCI Yeast Anticancer Drug Screen. Data for the CLN2oe strain (AID 163);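 note: 0% = growth of vehicle-only control cultures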; conditions: S. cerevisiae CLN2oe strain, stronger effect = higher value
Outline: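 Strain altered in cell-cycle control, incubated with compound; growth compared to solvent-treated controls.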

[10] = NCI Yeast Anticancer Drug Screen. Data for the cln2 rad14 strain (AID 165);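 note: 0% = growth equal to vehicle treated cultures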; conditions: S. cerevisiae cln2 rad14 strain, stronger effect = higher value
Outline: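 The screen exposed genetically defined yeast (cln2 rad14) to test compounds and scored growth inhibition relative to vehicle-treated controls.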

[11] = NCI Yeast Anticancer Drug Screen. Data for the bub3 strain (AID 167); conditions: S. cerevisiae bub3 mutant strain, stronger effect = higher value
Outline: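 Whole-cell yeast assay. The mutant strain was incubated with compounds, and growth inhibition was determined by comparison with vehicle-treated cells.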

[12] = NCI Yeast Anticancer Drug Screen. Data for the mlh1 strain (AID 171);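 note: 0% = growth of vehicle-treated control cultures of the same strain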; conditions: S. cerevisiae mlh1 strain growth inhibition, stronger effect = higher value
Outline: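 Yeast screen: mutant strain plus compound, growth scored against vehicle control wells.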

[13] = NCI Yeast Anticancer Drug Screen. Data for the sgs1 strain (AID 173);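 note: 0% = growth of vehicle-only control cultures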; conditions: S. cerevisiae sgs1 mutant, stronger effect = higher value
Outline: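 Inhibition of yeast growth served as the measure. The mutant strain was treated with each compound, and growth was normalised to cultures receiving vehicle alone.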

[14] = NCI Yeast Anticancer Drug Screen. Data for the mlh1 rad18 strain (AID 175); conditions: S. cerevisiae mlh1 rad18 strain growth inhibition, stronger effect = higher value
Outline: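 Compound-treated yeast growth, normalised to vehicle controls. Strain bears defined DNA repair mutations.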

[15] = NCI Yeast Anticancer Drug Screen. Data for the rad18 strain (AID 177); conditions: S. cerevisiae rad18 mutant growth inhibition, stronger effect = higher value
Outline: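 Inhibition values reflect reduced yeast growth compared with vehicle-treated controls, using a strain engineered with a DNA damage repair defect.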

[16] = at 5.0 µM (retest, dose inferred, filed as 0.5)
[17] = at 50.0 µM (retest, dose inferred, filed as 5.0)

Measured: growth inhibition

NC(=O)c1c([N+](=O)[O-])cc(C(F)(F)F)cc1[N+](=O)[O-]
active: [5]; at 50.0 µM 97.8% | [6]; at 50.0 µM 97.2% | [8]; at 50.0 µM 98.4% | [10]; at 50.0 µM 84.3% | [11]; at 50.0 µM 93.1% | [14]; at 50.0 µM 97.8%
inactive: [1]; at 1.2 µM 2% | [1]; at 3.7 µM 1% | [1]; at 11.0 µM 3% | [1]; at 33.0 µM 6% | [1]; at 100.0 µM 7% | [2]; at 1.2 µM 0% | [2]; at 3.7 µM 0% | [2]; at 11.0 µM 0% | [2]; at 33.0 µM 2% | [2]; at 100.0 µM 2% | [3]; at 1.2 µM 1% | [3]; at 3.7 µM 5% | [3]; at 11.0 µM 7% | [3]; at 33.0 µM 16% | [3]; at 100.0 µM 40% | [4]; at 1.2 µM 3% | [4]; at 3.7 µM 5% | [4]; at 11.0 µM 4% | [4]; at 33.0 µM 6% | [4]; at 100.0 µM 6% | [5]; at 1.2 µM -1% | [5]; at 3.7 µM 0% | [5]; [16] -6% | [5]; at 11.0 µM -1% | [5]; at 33.0 µM 3% | [5]; [17] -4% | [5]; at 100.0 µM 11% | [6]; at 1.2 µM 0% | [6]; at 3.7 µM 0% | [6]; [16] 18% | [6]; at 11.0 µM 0% | [6]; at 33.0 µM 3% | [6]; [17] 3% | [6]; at 100.0 µM 10% | [7]; at 1.2 µM 2% | [7]; at 3.7 µM 0% | [7]; at 11.0 µM 0% | [7]; at 33.0 µM 0% | [7]; at 100.0 µM 1% | [8]; [16] 5% | [8]; [17] 2% | [9]; at 1.2 µM 2% | [9]; at 3.7 µM -1% | [9]; at 11.0 µM -4% | [9]; at 33.0 µM -5% | [9]; at 100.0 µM -4% | [10]; [16] 8% | [10]; [17] 22% | [11]; at 1.2 µM -1% | [11]; at 3.7 µM -1% | [11]; [16] 7% | [11]; at 11.0 µM 0% | [11]; at 33.0 µM -1% | [11]; [17] 23% | [11]; at 100.0 µM 5% | [12]; at 1.2 µM -2% | [12]; at 3.7 µM 2% | [12]; at 11.0 µM 2% | [12]; at 33.0 µM 3% | [12]; at 100.0 µM 8% | [13]; at 1.2 µM 1% | [13]; at 3.7 µM 3% | [13]; at 11.0 µM 5% | [13]; at 33.0 µM 11% | [13]; at 100.0 µM 19% | [14]; [16] 55% | [14]; [17] 12% | [15]; at 1.2 µM 0% | [15]; at 3.7 µM 2% | [15]; at 11.0 µM 4% | [15]; at 33.0 µM 6% | [15]; at 100.0 µM 16%

CCOC(=O)c1cc([N+](=O)[O-])c(Sc2ncnc3nc[nH]c23)c([N+](=O)[O-])c1
inactive: [1]; at 1.2 µM 0% | [1]; at 3.7 µM 0% | [1]; at 11.0 µM 34% | [2]; at 1.2 µM -22% | [2]; at 3.7 µM -26% | [2]; at 11.0 µM -6% | [2]; at 33.0 µM 62% | [3]; at 1.2 µM -8% | [3]; at 3.7 µM -8% | [3]; at 11.0 µM -5% | [3]; at 33.0 µM 6% | [3]; at 100.0 µM 22% | [4]; at 1.2 µM -20% | [4]; at 3.7 µM -29% | [4]; at 11.0 µM 16% | [5]; at 1.2 µM -40% | [5]; at 3.7 µM -18% | [5]; [16] 31% | [5]; at 11.0 µM 11% | [5]; [17] 63% | [5]; at 50.0 µM 17.4% | [6]; at 1.2 µM -22% | [6]; at 3.7 µM -13%
active: [1]; at 33.0 µM 79% | [1]; at 100.0 µM 90% | [2]; at 100.0 µM 92% | [4]; at 33.0 µM 81% | [4]; at 100.0 µM 89% | [5]; at 33.0 µM 75% | [5]; at 100.0 µM 89%
